Assay outcomes from PubChem BioAssay.
PLAP activator = PLAP enzyme activators, biochemical, luminescence, HTS; activation fold at 20 µM; purified PLAP enzyme, luminescent substrate read-out; active compounds read high; hit rate 1.2% among 96,000; in the data active = activation fold above about 2
Target sequence (P05187 whole entry, looked up): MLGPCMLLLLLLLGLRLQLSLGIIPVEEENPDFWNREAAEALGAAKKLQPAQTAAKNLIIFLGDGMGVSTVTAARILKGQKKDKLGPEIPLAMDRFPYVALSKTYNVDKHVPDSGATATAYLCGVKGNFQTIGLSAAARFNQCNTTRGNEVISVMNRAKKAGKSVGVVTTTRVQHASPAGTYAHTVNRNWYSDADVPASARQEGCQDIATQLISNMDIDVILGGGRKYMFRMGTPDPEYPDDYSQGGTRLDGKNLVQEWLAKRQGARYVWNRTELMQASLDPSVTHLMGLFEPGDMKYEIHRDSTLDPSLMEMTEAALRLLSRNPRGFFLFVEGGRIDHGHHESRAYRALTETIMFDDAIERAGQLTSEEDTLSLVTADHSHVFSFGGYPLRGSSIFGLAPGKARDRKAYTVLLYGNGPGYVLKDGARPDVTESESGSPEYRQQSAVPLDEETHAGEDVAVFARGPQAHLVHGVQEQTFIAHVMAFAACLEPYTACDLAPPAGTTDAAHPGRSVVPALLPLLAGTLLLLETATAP
CYP2C9 inh = blockers of cytochrome P450 2C9 activity – biochemical, luminescence, ADME assay, primary screen | hit rate 20% among 96,000 | CYP2C9 Supersomes, luciferin-H conversion | inhibition, % at 5 µM | AID 777, 2007;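 active = blocking of liver enzyme CYP2C9 beyond about 50% at 5 µM, limit read from the data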
CYP2C19 inhib = blockers of cytochrome P450 2C19 activity – biochemical, luminescence, ADME assay, primary screen. P33261. CYP2C19 Supersomes, luciferin-H EGE luminescence, 30 min. inhibition, % at 5 µM. hit rate 21% among 96,000. AID 778, 2007;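 active = CYP2C19 inhibition above a set limit at 5 µM in the primary screen, cut at about 50% in these data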;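 note: plate controls were negative control wells for no effect and 2.5 mM tranylcypromine positive control for full effect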
CYP2C9 act = human CYP2C9 activators, primary screen, biochemical, luminescence. Cytochrome P450 2C9 (Homo sapiens), P11712. recombinant CYP2C9, luciferin-H conversion; active compounds read high; factor 1 = untreated enzyme, 0 = blocked. AID 1024, 2008. hit rate 1.4% among 96,000. activation factor at 5 µM;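 active = activation factor of 2 or more for CYP2C9 at a 5 µM dose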;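 note: 0 = sulfaphenazole-blocked wells and 1 = vehicle-only wells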
CYP2C19 activ = human CYP2C19 activators, primary screen, biochemical, luminescence | Cytochrome P450 2C19 (Homo sapiens), P33261 | recombinant CYP2C19, luciferin-H EGE luminescence; active compounds read high; 0 = fully inhibited enzyme, 1 = untreated enzyme | activation factor at 5 µM | 96,000 tested, under 10 active | AID 1025, 2008;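 active = activation factor of at least 2 at 5 µM in the primary screen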;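 note: 0 = wells with 2.5 mM tranylcypromine and 1 = vehicle-only wells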
* = called active by the depositor. Sampled rows, rich in hits. Any-hit rate of the full collection: about 31%.

SMILES | PLAP activator | CYP2C9 inh | CYP2C19 inhib | CYP2C9 act | CYP2C19 activ
CCCCc1cc(O)c(CCCC)c(O)c1 | 1 | 97.0* | 89.7* | 0 | 0.1
Cc1cccc(Cn2c(=O)c3c(nc4n3CCCN4Cc3ccccc3)n(C)c2=O)c1 | 1.3 | 48.5 | 12.0 | 0.5 | 0.9
Cc1csc(NC(=O)c2c(-c3c(Cl)cccc3Cl)noc2C)n1 | 1.3 | 88.9* | 83.4* | 0.1 | 0.2
c1csc(-c2csc3nc(CN4CCOCC4)nc(NCc4ccc5c(c4)OCO5)c23)c1 | 1.4 | 84.0* | 79.2* | 0.2 | 0.2
O=C(CSc1nnc(Cc2cccs2)n1Cc1ccco1)Nc1ccc(Br)cc1 | 0.8 | 93.0* | 88.8* | 0.1 | 0.1
CCCOc1cc(CN2CCCCC2)cc(C(C)=O)c1 | 1.1 | -18.1 | -17.1 | 1.2 | 1.2
C=CCn1c(SCc2nc3ccccc3nc2C)nnc1-c1ccoc1C | 1.2 | -38.7 | 95.2* | 1.4 | 0
C=C(C)Cn1c(SCC(=O)O)nnc1-c1ccc(OC)cc1 | 1 | -13.2 | -14.7 | 1.1 | 1.1
Cn1nc(C(=O)NCc2cccnc2)c2ccccc2c1=O | 1 | 59.6* | 77.6* | 0.4 | 0.2
Cc1ccccc1N1CCN(Cc2c(C#N)c3ccccc3n2C)CC1 | 1 | -3.6 | 67.1* | 1 | 0.3
CCOC(=O)c1[nH]c(C)c(/C(O)=C2\C(=O)C(=O)N(CCCN(C)C)C2c2ccncc2)c1C (centres undefined) | 1 | -6.3 | -6.8 | 1.1 | 1.1
COc1ccc(S(=O)(=O)NCCN2CCOCC2)c2ccccc12 | 1.5 | -63.5 | 92.2* | 1.6 | 0.1
CCC1(C)Cc2ccccc2-c2nc(NCCO)n(-c3ccc(C)cc3)c(=O)c21 (centres undefined) | 1.6 | 43.7 | 67.0* | 0.6 | 0.3
CCOc1ccc(-c2[nH]ncc2Oc2ccccc2OCC)c(O)c1 | 2.5* | 88.2* | 90.4* | 0.1 | 0.1
CCOC(=O)N1CCC(N2C(=O)c3ccccc3C2=O)CC1 | 0.9 | 43.5 | 15.9 | 0.6 | 0.8
CCOC(=O)c1c(N)sc(C(O)(C(F)(F)F)C(F)(F)F)c1-c1ccc(OC)cc1OC | 1.3 | 71.9* | 54.9* | 0.3 | 0.5
COCc1nnc(NS(=O)(=O)c2ccc(NC(C)=O)cc2)s1 | 1 | 34.0 | 0.9 | 0.7 | 1
CCC/C(O)=C1\C(=O)CC(c2ccccc2)CC1=NC (centres undefined) | 1.7 | -23.5 | 6.8 | 1.2 | 0.9
O=C(O)C1C2CCC(C2)C1C(=O)NCCCn1ccnc1 (centres undefined) | 1 | 52.2* | 79.2* | 0.5 | 0.2
Cc1c(C(=O)O)sc2ncnc(N3CCCCC3C)c12 (centres undefined) | 1 | 8.5 | -3.7 | 0.9 | 1
Cc1sc2c(c1C)c(=O)nc1n2Cc2ccccc2-1 | 0.7 | -33.8 | -2.7 | 1.3 | 1
c1csc(-c2noc(COc3ccc4c(c3)CCCC4)n2)c1 | 1 | 12.3 | 10.0 | 0.9 | 0.9
O=C(c1cccc(Cl)c1)N1CCN(c2ccccn2)CC1 | 1.1 | 79.4* | 89.8* | 0.2 | 0.1
CN(C)S(=O)(=O)c1ccc(S(=O)(=O)Nc2ccc3c(c2)oc2ccccc23)cc1 | 1.4 | 28.0 | -18.5 | 0.7 | 1.2
O=C(CS(=O)(=O)c1c[nH]c2ccccc12)N1CCCCC1 | 1.1 | -10.1 | 63.7* | 1.1 | 0.4
SMILES | PLAP activator | CYP2C9 inh | CYP2C19 inhib | CYP2C9 act | CYP2C19 activ
Cc1ccnc(NS(=O)(=O)c2ccc(N)cc2)n1 | 0.9 | 21.1 | 18.4 | 0.8 | 0.8
O=C(Nc1nnc(Cc2ccccc2)s1)c1ccco1 | 1.1 | 26.8 | 1.9 | 0.7 | 1
CC(C)CNS(=O)(=O)c1ccc(CCC(=O)Nc2ccc3c(c2)OCO3)cc1 | 0.9 | 37.8 | 4.6 | 0.6 | 1
CC1Cc2ccccc2N1C(=O)CSc1nnc2sc3ccccc3n12 (centres undefined) | 1.5 | 66.7* | 99.9* | 0.3 | 0
CCSc1nnc(NC(=O)CSc2nccn2-c2cc(C)cc(C)c2)s1 | 1 | 50.0* | 18.4 | 0.5 | 0.8
CCOP(=O)(O)c1ccccc1OCCCCCOc1ccccc1P(=O)(O)OCC | 1.3 | 17.6 | 0.6 | 0.8 | 1
O=C(O)Cn1nc(-c2ccccc2)oc1=O | 1.3 | -8.5 | -5.2 | 1.1 | 1.1
COc1cc(NC(=O)CSc2nnc(C)s2)cc(OC)c1 | 0.9 | 37.7 | 52.5* | 0.6 | 0.5
Cc1[nH]nc2c1C(c1ccccc1F)CC(=O)N2 (centres undefined) | 1.4 | -7.6 | -0.1 | 1.1 | 1
O=C(c1ccncc1)c1nccn1-c1ccccn1 | 0.9 | 81.2* | 75.2* | 0.2 | 0.2
COc1cccc(Nc2nnc(SCC(=O)N(CC(C)C)CC(C)C)s2)c1 | 0.9 | 37.0 | 32.3 | 0.6 | 0.7
O=C(CCCN1C(=O)c2ccccc2C1=O)NCC1CCCO1 (centres undefined) | 1 | -2.2 | -2.7 | 1 | 1
COc1ccc(OC)c(S(=O)(=O)Nc2cccc(C(C)=O)c2)c1 | 0.9 | 66.2* | 98.2* | 0.3 | 0
Cn1c(=O)c(C(=O)CN2CCCc3ccccc32)c(N)n(Cc2ccccc2)c1=O | 1.8 | 92.8* | 87.1* | 0.1 | 0.1
CCn1c(SCC(=O)Nc2c(C)n(C)n(-c3ccccc3)c2=O)nnc1-c1cccc(C)c1 | 1.2 | 4.6 | 2.7 | 1 | 1
CCN1CCN(c2cc(C(C)(C)C)nc3c(-c4ccccc4)c(C)nn23)CC1 | 1.6 | 17.8 | 10.4 | 0.8 | 0.9
CCOC(=O)c1ccc(N2CSC3=C(C#N)C(c4ccc(OC)cc4OC)CC(=O)N3C2)cc1 (centres undefined) | 1 | 91.3* | 51.5* | 0.1 | 0.5
O=C(N/N=C/c1cccc(Oc2ccccc2)c1)c1cccc(Br)c1 | 1.1 | 53.3* | 41.8 | 0.5 | 0.6
CCS(=O)(=O)N1CCC(NC(=O)c2cc(OC)cc(OC)c2)CC1 | 1 | -0.6 | 17.2 | 1 | 0.8
O=C(COC(=O)c1ccc(Sc2ccccc2)c([N+](=O)[O-])c1)NC1CCCc2ccccc21 (centres undefined) | 0.9 | 88.1* | -11.8 | 0.1 | 1.1
CC(=O)c1cccc(NC(=O)N2CCc3ccccc3C2)c1 | 1 | 56.5* | 68.3* | 0.4 | 0.3
COC(=O)c1scc(C)c1N/N=C(\C)c1ccc(F)cc1F | 0.8 | -8.4 | 8.2 | 1.1 | 0.9
CC1CCN(CC(=O)N2CCCc3c2c(=O)oc2ccc(OCc4ccccc4)cc32)CC1 | 1.8 | 89.6* | 53.3* | 0.1 | 0.5
COc1ccccc1C(=O)N1CCN(c2ccccn2)CC1 | 1 | 26.6 | 31.6 | 0.7 | 0.7
CCOC(=O)c1c(OCC)[nH]c2c1cc(O)c1ccccc12 | 1 | 46.1 | 29.6 | 0.5 | 0.7
Cc1ccc(-c2cc(C(F)F)nc(N3CCC(C)CC3)n2)cc1 | 0.8 | 54.7* | 12.3 | 0.5 | 0.9
